For two compounds, normalized growth results are on record in PubChem BioAssay AID1159580 (chemical genetic matrix, 2015).

A short description of the assay: chemical genetic growth profiling, strain panel (AID 1159580).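 Also: tested at 20 µM; growth read once vehicle control cultures reached saturation at 30 °C; 1 = growth at the plate median or of vehicle wells; lower values mean less growth of the strain.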 Particulars: growth OD.
Where [1] appears, read: S. cerevisiae deletion strains, locus YAL013W, strain DEP1, active compounds read low.
[2] abbreviates: S. cerevisiae deletion strains, locus YGR078C, strain PAC10, active compounds read low.
The mark [3] stands for this setting: S. cerevisiae deletion strains, locus YJR075W, strain HOC1, active compounds read low.
[4] abbreviates: S. cerevisiae deletion strains, locus YPL055C, strain LGE1, active compounds read low.
[5] abbreviates: S. cerevisiae deletion strains, locus YPL241C, strain CIN2, active compounds read low.

About 2,000 (36%) of roughly 5,500 compounds were called active. Not shown: some 18% with an inconclusive outcome. The list shows a part of the results. A number with no mark means an inactive call. Rule as the data show it: active = normalized growth mostly below about 0.91 (no sharp cut-off); inconclusive = no clear call, values can overlap the other calls; inactive = mostly above about 0.92.

As for `NC(=O)CCSCCC(N)=O`, the normalized growth is 0.992 under setting [1]; 0.995 (S. cerevisiae deletion strains, locus YBR229C, strain ROT2, active compounds read low); 0.996 (S. cerevisiae deletion strains, locus YDL101C, strain DUN1, active compounds read low); 1.02 (S. cerevisiae deletion strains, locus YDL134C, strain PPH21, active compounds read low); 0.999 (S. cerevisiae deletion strains, locus YDR150W, strain NUM1, active compounds read low); 1.01 (S. cerevisiae deletion strains, locus YEL061C, strain CIN8, active compounds read low). Further, the normalized growth reads like this: under setting [2], 0.988; (S. cerevisiae deletion strains, locus YHR030C, strain SLT2, active compounds read low) 0.972; (S. cerevisiae deletion strains, locus YHR087W, strain rtc3, active compounds read low) 1; (S. cerevisiae deletion strains, locus YJR043C, strain POL32, active compounds read low) 0.976; under setting [3], 1; (S. cerevisiae deletion strains, locus YLR039C, strain RIC1, active compounds read low) 1.02. Besides, the normalized growth reads like this: (S. cerevisiae deletion strains, locus YLR058C, strain SHM2 (second series), active compounds read low) 0.997; (S. cerevisiae deletion strains, locus YLR085C, strain ARP6, active compounds read low) 1.06; (S. cerevisiae deletion strains, locus YLR262C, strain YPT6, active compounds read low) 1.03; (S. cerevisiae deletion strains, locus YML094W, strain GIM5, active compounds read low) 1.01; (S. cerevisiae deletion strains, locus YMR219W, strain ESC1, active compounds read low) 1.01; (S. cerevisiae deletion strains, locus YMR263W, strain SAP30, active compounds read low) 0.991. For the same compound, the normalized growth is 1.09 (S. cerevisiae deletion strains, locus YMR307W, strain GAS1, active compounds read low); 0.979 (S. cerevisiae deletion strains, locus YNL153C, strain GIM3, active compounds read low); 0.988 (S. cerevisiae deletion strains, locus YNL298W, strain CLA4 (second series), active compounds read low); 1.03 (S. cerevisiae deletion strains, locus YNL322C, strain KRE1, active compounds read low); 0.981 (S. cerevisiae deletion strains, locus YNR030W, strain Alg12, active compounds read low); 1.02 under setting [4]. In addition, the normalized growth is 0.995 under setting [5]; 0.92 (S. cerevisiae deletion strains, locus YPR135W, strain CTF4, active compounds read low); 1.02 (S. cerevisiae strains, strain wild type, active compounds read low).

`NC(=O)CI`: the normalized growth under setting [1] is 0.951; the normalized growth (S. cerevisiae deletion strains, locus YAL040C, strain CLN3, active compounds read low) was 0.968; the normalized growth (S. cerevisiae deletion strains, locus YCL061C, strain MRC1 (second series), active compounds read low) was 0.98; the normalized growth (S. cerevisiae deletion strains, locus YDR363W, strain ESC2, active compounds read low) was 0.988; the normalized growth (S. cerevisiae deletion strains, locus YER002W, strain NOP16, active compounds read low) was 0.949; the normalized growth under setting [2] was 0.907 (active). For the same compound, the normalized growth is 0.942 (S. cerevisiae deletion strains, locus YGR229C, strain SMI1, active compounds read low); 0.966 under setting [3]; 0.947 (S. cerevisiae deletion strains, locus YNL175C, strain NOP13, active compounds read low); 0.936 (S. cerevisiae deletion strains, locus YNL197C, strain WHI3, active compounds read low); 0.972 (S. cerevisiae deletion strains, locus YNL224C, strain SQS1, active compounds read low); 0.792 (active) (S. cerevisiae deletion strains, locus YOR083W, strain WHI5 (second series), active compounds read low). Also, the normalized growth reads like this: under setting [4], 0.956; under setting [5], 0.966.
